KB-3-1 cytotox: kills parental KB-3-1 adenocarcinoma cells; actives 1.4% (n = 400,000); Potency, µM (doses to about 46.1 µM), actives largely listed as cytotoxic; KB-3-1 viability, CellTiter-Glo ATP luminescence, 72 h; AID 1347075; note: % is set by controls: 0 for no effect and ±100 for the full control effect; nearly all actives have a fitted effect of over 60% in size
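Multi-concentration cytotoxicity screen in KB-3-1 cells grown in DMEM lacking phenol red with 10% FBS. After 72 h at 37 °C with compound, ATP-dependent luminescence was recorded.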
HT1080 IDH1KD tx: HT-1080 IDH1 knockdown cell toxicity (counter line); HT-1080 IDH1 knockdown viability, ATP luminescence, 48 h; Potency, µM (titrated, usually from 46.1 µM), inactives show at the top dose activity, negative = toxicity, hits mostly cytotoxic; actives 2% (n = 360,000); AID 686971;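 note: 0% = DMSO wells and -100% = cell-free medium wells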
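CellTiter-Glo luminescence after 48 h compound exposure at 37 degrees C of IDH1-knockdown HT-1080 cells in 5% FBS RPMI. %Activity scaled between DMSO wells and cell-free media wells, with curves fitted and assigned curve classes.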
HT1080-NT tox: kills 2HG-producing HT-1080-NT fibrosarcoma cells; HT-1080-NT fibrosarcoma viability, CellTiter-Glo ATP luminescence, 48 h; Potency, µM (top dose mostly 46.1 µM), without a hit: top-dose activity, negative = less viability, actives largely listed as cytotoxic; actives 1.6% (n = 360,000); AID 686970;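 note: NT is the 2HG producing partner of a matched IDH1 knockdown line; 0% = DMSO-treated cells and -100% = media-only wells without cells; nearly all actives have a fitted effect of over 55% in size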
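HT-1080-NT; 750 cells/well; 5% FBS RPMI; 48 h compound, 37 degrees C; CellTiter-Glo luminescence; curve fitting and curve-class assignment.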
MCF10A rerep: inducers of DNA re-replication in MCF 10A breast cells. MCF 10A DNA re-replication, Hoechst nuclear intensity, 48 h. Potency, µM (doses to about 46.1 µM), for inactives: at the highest dose activity, positive = re-replication, most hits filed as activators. actives 2.9% (n = 350,000). AID 624296; note: % of control where 0% means no effect; nearly all actives have a fitted effect of over 50% in size
SW480 rerep: DNA re-replication induction in SW480 cells | SW480 DNA re-replication, Hoechst DNA content imaging, 48 h | Potency, µM (series often up to 46.1 µM), inactives show top-dose re-replication activation, usual class: activators | actives 1.8% (n = 340,000); note: % of control where 0% means no effect; nearly all actives have a fitted effect of over 55% in size
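Image-based read-out: total Hoechst fluorescence of nuclei (405 nm excitation, 500-530 nm emission), with hits raising the fraction of high-intensity nuclei. SW480 colon cells incubated 48 hr with compounds at 37 C.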
KB-V1 cytotox: kills drug-selected multidrug resistant KB-V1 cells. KB-V1 MDR cells viability, CellTiter-Glo, 72 h. Potency, µM (titrated, usually from 46.1 µM), hits mostly cytotoxic. actives 3.4% (n = 400,000). AID 1347076; note: % is set by controls: 0 for no effect and ±100 for the full control effect; nearly all actives have a fitted effect of over 60% in size
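KB-V1 MDR subline cells in DMEM (phenol-red free, 10% FBS) exposed to compounds in qHTS concentration series for 72 h at 37 degrees C. Viability read by CellTiter-Glo luminescence; concentration-effect curves fitted after normalization and correction.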
Numbers without * were called inactive; [ ] = another dose, or the depositor's remark. The list is not random: actives were taken first. Their share in the collection is about 8%. Calls come from the whole dose curve; as a rule, active = well fitted curve in the direction sought with a large enough effect; inconclusive = small, poorly fitted or top-dose-only effect, or another doubt; inactive = no such curve, though single readings can be large; an effect the other way counts as inactive or inconclusive. Potency is the fitted concentration of half-maximal effect.

Screening Brc1ccc(C2=Nc3cccc4cccc(c34)N2)o1 returned KB-3-1 cytotox inactive, HT1080 IDH1KD tx 1.4%, HT1080-NT tox 5.3%, MCF10A rerep -6.7%, SW480 rerep 0.2% and KB-V1 cytotox inactive.
Screening CCOC(=O)c1ccc(N2C(=O)c3[nH]nc(-c4ccccc4)c3C2c2ccc(CC)cc2)cc1 (stereo unspecified) returned KB-3-1 cytotox inconclusive and KB-V1 cytotox 23.1µM*.
Screening CCOc1ncccc1C(=O)Nc1ccc(C)c(S(=O)(=O)N2CCCCCC2)c1 returned KB-3-1 cytotox inconclusive, HT1080 IDH1KD tx -18.0%, HT1080-NT tox -9.5%[9.24 µM], MCF10A rerep 9.2µM*, SW480 rerep -14.7% and KB-V1 cytotox inconclusive.
Screening COCn1cnc(-c2ccccc2)c1-c1ccccc1 returned KB-3-1 cytotox inactive, HT1080 IDH1KD tx -0.5%, HT1080-NT tox 2.4%, MCF10A rerep 14.5%, SW480 rerep -4.8% and KB-V1 cytotox inactive.
Screening CC(C)c1ccc(NC(=O)Nc2nc(C(N)C(C)C)cs2)cc1 (stereo unspecified) returned KB-3-1 cytotox inconclusive, HT1080 IDH1KD tx inconclusive, HT1080-NT tox 20.6µM* and KB-V1 cytotox inconclusive.
N#Cc1c(Cl)cccc1N1CCSCC1 was read as KB-3-1 cytotox inconclusive, HT1080 IDH1KD tx -0.6%, HT1080-NT tox 8.3% and KB-V1 cytotox 23.1µM*.
`CSc1nc2sc(-c3ccccc3)cc2c(=O)n1N` gave KB-3-1 cytotox inconclusive, HT1080 IDH1KD tx 0.8%, HT1080-NT tox 2.9%, MCF10A rerep -0.5%, SW480 rerep -217.8% and KB-V1 cytotox 9.2µM*.
For O=C(N/N=C/c1c(O)ccc2ccccc12)Nc1ccccc1 the results were KB-3-1 cytotox inconclusive, HT1080 IDH1KD tx -10.0%, HT1080-NT tox -7.6%, MCF10A rerep 11.8%, SW480 rerep 134.3% and KB-V1 cytotox inconclusive.
Cn1cnc([N+](=O)[O-])c1Sc1nc(N)nc2c1ncn2C1CC(O)C(CO)O1 (stereo unspecified) was read as KB-3-1 cytotox 3.66µM*, HT1080 IDH1KD tx 1.3µM*, HT1080-NT tox 2.31µM*, MCF10A rerep 2.06µM*, SW480 rerep 7.31µM* and KB-V1 cytotox 5.17µM*.
`O=C(NNC(=S)Nc1ccccc1)c1cccc(Br)c1` gave KB-3-1 cytotox inactive, HT1080 IDH1KD tx 5.9%, HT1080-NT tox 11.9%, MCF10A rerep 19.5%, SW480 rerep -2.0% and KB-V1 cytotox inactive.
Screening COc1ccc(-c2cc(C(=O)N/N=C/c3ccc4c(c3)OCO4)c3ccccc3n2)c(OC)c1 returned KB-3-1 cytotox inactive, HT1080 IDH1KD tx -23.0%, HT1080-NT tox -21.3%, MCF10A rerep inconclusive, SW480 rerep inconclusive and KB-V1 cytotox inactive.
Screening Cc1ccc(NC(=O)C(=O)NCCN2CCN(Cc3ccc([N+](=O)[O-])cc3)CC2)cc1 returned KB-3-1 cytotox inactive, HT1080 IDH1KD tx 2.7%, HT1080-NT tox -0.4%, MCF10A rerep -6.4%, SW480 rerep inconclusive and KB-V1 cytotox 2.91µM*.
`CCC1CCCCN1C(=O)c1cc2cc(Br)ccc2oc1=O` (stereo unspecified) gave KB-3-1 cytotox inactive, HT1080 IDH1KD tx 9.2%, HT1080-NT tox 14.4%, MCF10A rerep 13.0%, SW480 rerep -7.5% and KB-V1 cytotox inactive.
For COc1ccc(-c2nc(CN3CCC(C(=O)N4CCOCC4)CC3)c(C)o2)cc1OC the results were KB-3-1 cytotox inconclusive, HT1080 IDH1KD tx 13.5%, HT1080-NT tox -0.9%, MCF10A rerep 0.8%, SW480 rerep -0.3% and KB-V1 cytotox inactive.
For CCCCc1c(-c2ccccc2)ncn1CCc1ccccc1OC the results were KB-3-1 cytotox inconclusive, HT1080 IDH1KD tx inconclusive, HT1080-NT tox inconclusive and KB-V1 cytotox 10.3µM*.
Screening Cc1ccc(C)c2c(/C=C/c3ccc(N(C)C)cc3)ccnc12 returned KB-3-1 cytotox inconclusive and KB-V1 cytotox inactive.
CC(Sc1nnc(NC2CC2)s1)C(=O)Nc1ccc(N2CCOCC2)cc1 (stereo unspecified) was read as KB-3-1 cytotox inactive, HT1080 IDH1KD tx 12.8%, HT1080-NT tox -0.3%, MCF10A rerep 4.0%, SW480 rerep -6.9% and KB-V1 cytotox inactive.
Screening COc1cc(N=c2ssnc2Cl)cc(OC)c1 returned KB-3-1 cytotox inactive, HT1080 IDH1KD tx -1.6%, HT1080-NT tox -20.6%, MCF10A rerep inconclusive, SW480 rerep inconclusive and KB-V1 cytotox inactive.
Screening Cc1ccc(N(C(=O)c2csnn2)C(C(=O)NCc2ccccc2)c2cccnc2)cc1 (stereo unspecified) returned KB-3-1 cytotox inactive, HT1080 IDH1KD tx -7.0%, HT1080-NT tox -0.2%, MCF10A rerep -1.8%, SW480 rerep 5.7% and KB-V1 cytotox inconclusive.
`CCOC(=O)c1ccc(NC(=O)CN2C(=O)NC3(CCCCCCC3)C2=O)cc1` gave KB-3-1 cytotox 7.31µM*, HT1080 IDH1KD tx inconclusive, HT1080-NT tox inconclusive, MCF10A rerep inconclusive, SW480 rerep inconclusive and KB-V1 cytotox inactive.
Cc1ccc(NC(=O)CN2CCCN(S(=O)(=O)c3ccc(Br)s3)CC2)cc1 was read as KB-3-1 cytotox inactive, HT1080 IDH1KD tx -13.0%, HT1080-NT tox -5.7%, MCF10A rerep 23.7%, SW480 rerep 4.1% and KB-V1 cytotox 4.61µM*.
`COC(=O)c1ccc2c(c1)C(C)(C)C(/C=C/c1ccc(OC)c(OC)c1OC)=[N+]2C` gave KB-3-1 cytotox 5.17µM*, HT1080 IDH1KD tx 11.6µM*, HT1080-NT tox 11.6µM*, MCF10A rerep inconclusive, SW480 rerep 4.7%[9.22 µM] and KB-V1 cytotox inactive.
Screening COc1ccc(C2CC(c3ccc(F)cc3)=NN2c2ccccc2)cc1OC (stereo unspecified) returned KB-3-1 cytotox inconclusive, HT1080 IDH1KD tx -26.4%, HT1080-NT tox -18.2%, MCF10A rerep 16.4µM*, SW480 rerep inconclusive and KB-V1 cytotox inconclusive.
`Cn1nc([N+](=O)[O-])nc1Sc1cccc2cccnc12` gave KB-3-1 cytotox inactive, HT1080 IDH1KD tx -11.9%, HT1080-NT tox -20.9%, MCF10A rerep 1.4%, SW480 rerep -1.3% and KB-V1 cytotox inconclusive.
